The source of these data is PubChem BioAssay AID1347416 (National Center for Advancing Translational Sciences (NCATS), 2020).

The whole screen tested about 4,100 compounds, of which about 1,600 (39%) were called active. Inconclusive results (about 25%) are left out. Calls come from the whole dose curve; as a rule, active = well fitted inhibition curve with a large enough effect; inconclusive = small, poorly fitted or top-dose-only effect; inactive = no such curve, though single readings can be large or run the other way. The list shows a part of the results.
% is set by controls: 0 for no effect and ±100 for the full control effect; potency is the fitted concentration of half-maximal effect.

A short description of the experiment: qHTS Validation assay for Inhibitors of Plasmodium falciparum Dd2 growth in vitro. Note: nearly all actives have a fitted effect of over 70% in size. As to conditions: P. falciparum Dd2 in RBCs, SYBR Green growth, 72 h; series mostly up to 28.7 µM; activity change, negative = inhibition: at the top concentration. The procedure, abridged:
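P. falciparum Dd2-infected red blood cells (2.5% hematocrit, 0.3% parasitemia) grown 72 h at 37 °C under 5% O2 with compounds in a titration, 29 uM to 0.5 nM final. Growth read as SYBR Green-1 fluorescence after ~16 h lysis; artesunate 300 nM as positive control.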
For orientation: In qHTS, concentration-response curves come from the screen itself.
For the compound `O=C(NCC1CC1)c1cccc(OC2CN(CC3CC=CCC3)C2)c1` (configuration not stated), the “activity change, negative = inhibition” value was -22.2% (inactive).
`Cc1cc(C(C)c2ccccc2)c(O)c(CN2CCOCC2)c1C` (configuration not stated): the Potency is 2.99 µM (active).
Consider `Cc1cc(C)n2nc(C(=O)N3CCN4C(=O)CN(C)C(=O)C4C3)cc2n1` (configuration not stated), for which the “activity change, negative = inhibition” value is 70.9% (inactive).
`CC(=O)Oc1ccc2ccccc2c1C(NC(=O)C(C)C)c1cccc([N+](=O)[O-])c1` (configuration not stated): the Potency is 16.8 µM (active).
`CC(C)CN1C(=O)c2cccn2CC1CNC(=O)c1ccccc1` (configuration not stated): the “activity change, negative = inhibition” value was 11.3% (inactive).
Turning to `O=c1c2ccccc2sc2nc(C3CCCCC3)n(Cc3ccco3)c(=O)c12`, the Potency is 7.5 µM (active).
With `Cc1ccc(C)c(NC2=C(c3ccc(C(F)(F)F)cc3)C(=O)c3ccccc32)c1`, the Potency was 4.73 µM (active).
Turning to `CCCc1noc(-c2cn(C3CCN(C(=O)c4ccc(OC)cc4C)CC3)nn2)n1`, the “activity change, negative = inhibition” value was -20.5% (inactive).
On to `CCc1cccc(NC(c2nnc(-c3ccccc3)o2)c2ccc(F)cc2Cl)c1` (configuration not stated), for which the Potency was 6.68 µM (active).
Still for that read-out and setting: the same measure for `Cc1nn2c(c1-c1ccccc1[S+](C)(=O)[O-])N(Cc1ccc(C(=O)O)s1)CCC2`: 7.69 µM (active).
Consider `O=C(NCCc1ccncc1)c1ccc(-c2nnc3ccc(NC(=O)C4CCC4)cn23)cc1`, for which the Potency is 2.99 µM (active).
Same read-out and setting: the same measure for `COC(=O)c1ccc2nc(C[C@@H]3C[C@@H](C(C)C)[C@H](CNC4CCCCC4)C=C3C)[nH]c2c1`: 8.41 µM (active).
For the compound `O=C(NC1=C(Nc2ccc(Cl)cc2)C(=O)c2ccccc2C1=O)c1ccccc1`, the Potency was 0.473 µM (active).
With `Cc1ccc(NC(=O)Cn2ccnc2)cc1C`, the “activity change, negative = inhibition” value is 49.5% (inactive).
As for `COc1ccc(C(=O)N2CCC(Cc3nc(-c4ccccc4)n[nH]3)CC2)cc1OC`, the “activity change, negative = inhibition” value was -19% (inactive).
Turning to `C#CCNC(=O)C[C@@H]1c2nc(NC(=O)OCC=C)sc2C[C@@H]2[C@](C)(CO)[C@H](O)CC[C@]21C`, the Potency is 15 µM (active).
On the same count and under the same terms, the same measure for `COCCN1C(=O)c2ccccc2C(C(=O)Nc2nc3ccccc3[nH]2)C12CCCC2` (configuration not stated): 4.22 µM (active).
For `O=C(NC1CCCN(c2cc(-c3ccccc3)[nH]n2)C1)c1cc(F)ccc1F` (configuration not stated), the “activity change, negative = inhibition” value is -3.71% (inactive).
Take `Cc1ccc(N(CC(=O)Nc2cccc(Cl)c2)S(=O)(=O)c2cccs2)cc1`: the “activity change, negative = inhibition” value is 29.6% (inactive).
Same read-out and setting: with `COC(=O)c1[nH]c2cccc(Cl)c2c1NC(=O)CN1CCCCC1C` (configuration not stated) the figure was -8.86% (inactive).
As for `Cc1ccccc1C(=O)N1CCCCC12Cc1ccccc1NC2=O` (configuration not stated), the “activity change, negative = inhibition” value was 40.8% [at 43.1 µM] (inactive).
On the same count and under the same terms, the same measure for `Cc1cccc(CC(=O)N2CCC3(CC2)CC(O)CCO3)c1` (configuration not stated): 22.4% (inactive).
Take `CC(=O)NCCc1ncc(C)n1C1CCCCCC1`: the “activity change, negative = inhibition” value is -24.6% (inactive).
For `COc1ccccc1N1CCN(CCCNC(=O)c2cnn(-c3cccc(Cl)c3)c2C2CCN(C(=O)OC(C)(C)C)CC2)CC1`, the Potency was 2.11 µM (active).
Consider `N#CC1CCN(C(=O)c2nc(-c3cccc(C(F)(F)F)c3)c3cnccn23)CC1`, for which the Potency is 16.8 µM (active).
Regarding `COc1ccc(-n2nc(C)c([C@@H]3C=C[C@@H](NCc4cccc(Cl)c4)C3)c2C)cc1`, the Potency is 1.37 µM (active).
With `CCN1CCN(Cc2ccc(NC(=O)c3cc(NC(=O)C4=NN(c5ccccc5)C(=O)C4)cc(OC)c3)cc2C(F)(F)F)CC1`, the Potency was 8.41 µM (active).
